From the supplement of paper PMC3334620
The full ranking holds about 33,000 sequences; the median of “E-score (-0.5 to 0.5)” is about -0.015, and the highest 2% start at about 0.3. Many of the other results were omitted from the sample, so the highest values are more common in it than they were.

Each sequence was assayed against T1, Abf1 (UniProt P14164) (assay: PBM E-score (8-mer binding enrichment) (E-score (-0.5 to 0.5)); higher = stronger / more preferred TF binding). Details: protein concentration: 200 nM; construct: GST-full length.
T1 sequence: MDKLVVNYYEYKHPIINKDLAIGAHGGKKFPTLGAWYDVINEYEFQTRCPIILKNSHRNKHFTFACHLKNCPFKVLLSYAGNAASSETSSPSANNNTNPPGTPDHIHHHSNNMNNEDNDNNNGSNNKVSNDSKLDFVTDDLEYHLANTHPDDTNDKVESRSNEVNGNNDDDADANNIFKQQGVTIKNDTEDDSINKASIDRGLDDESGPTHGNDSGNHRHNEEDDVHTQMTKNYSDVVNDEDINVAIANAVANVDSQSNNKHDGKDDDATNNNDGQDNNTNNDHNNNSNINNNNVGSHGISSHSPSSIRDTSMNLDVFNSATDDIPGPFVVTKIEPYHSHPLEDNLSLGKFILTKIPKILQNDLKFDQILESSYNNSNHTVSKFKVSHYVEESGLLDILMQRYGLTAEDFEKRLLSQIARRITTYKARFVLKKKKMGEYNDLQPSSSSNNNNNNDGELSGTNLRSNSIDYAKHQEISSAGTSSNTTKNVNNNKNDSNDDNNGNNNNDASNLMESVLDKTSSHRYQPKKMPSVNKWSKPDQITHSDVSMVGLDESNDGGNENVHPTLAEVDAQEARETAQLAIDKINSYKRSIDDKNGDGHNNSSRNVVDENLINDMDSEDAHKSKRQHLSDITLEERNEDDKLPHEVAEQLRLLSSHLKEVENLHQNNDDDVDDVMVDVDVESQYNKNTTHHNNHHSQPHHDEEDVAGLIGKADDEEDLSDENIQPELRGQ
In short: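 Universal all-10-mer Agilent arrays, fresh or stripped once, were converted to double-stranded form by primer extension. GST-tagged yeast transcription factors from PURExpress in vitro transcription/translation, full-length or DNA-binding domain only, were applied at about 100-200 nM and detected with fluorescent anti-GST. After masliner normalisation, the Universal PBM Analysis Suite scored each ungapped eight-base word together with its reverse complement by E-score.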

| Sequence | PBM E-score |
| --- | --- |
| CAACGATA | 0.25 |
| CTCCTCCC | -0.201 |
| AAGTGATA | 0.39 |
| GCGAAAGC | -0.15 |
| ACGACGCA | 0.262 |
| CAGCTCCA | -0.238 |
| ATTAAGTA | 0.133 |
| AGATAAGG | 0.00618 |
| GAGGGACA | -0.103 |
| CATCGTAA | 0.106 |
| ATTATGTC | 0.303 |
| CATCCTCC | -0.127 |
| GAAACTTC | 0.0521 |
| AGGAGGTG | -0.248 |
| CAACGATC | 0.103 |
| GCACACGA | 0.303 |
| ACTGGTAC | -0.0194 |
| ACGATAAA | 0.352 |
| CCAGCCAC | -0.0544 |
| TGACATAA | 0.351 |
| AATTTCGC | -0.0531 |
| ACTCGTTG | -0.00197 |
| ATGACAAC | 0.343 |
| CTTCGTCC | 0.0852 |
| ATACGGAA | 0.299 |

| Sequence | PBM E-score |
| --- | --- |
| GGGCGCGA | 0.0618 |
| GTTGATCA | 0.298 |
| GCAGTGAC | 0.15 |
| AACGACAG | 0.196 |
| ATTTCTTA | 0.0563 |
| CGGCCCAC | -0.208 |
| CACAAAAA | 0.0732 |
| AATGAAAT | 0.166 |
| ACGACTAC | 0.329 |
| GGTAGGAA | -0.0834 |
| AATACTAC | 0.301 |
| ACGATATA | 0.289 |
| AACGTGCA | 0.0844 |
| AGATCAAT | 0.12 |
| ACTTCGTA | 0.297 |
| ACGCACCA | -0.101 |
| CATGATAC | 0.236 |
| ACTCGATA | 0.199 |
| GTCTCAAA | 0.161 |
| GTCATCAC | 0.334 |
| TGCCTCAA | -0.124 |
| AAGTGACG | 0.352 |
| GATCATGA | 0.227 |
| ACGATCGG | 0.168 |
| ACCCGTAG | -0.248 |

| Sequence | PBM E-score |
| --- | --- |
| CGACGACC | 0.243 |
| CTGTGAAC | 0.0459 |
| CGTCATCC | 0.167 |
| AATTGTCA | 0.335 |
| GCCTACCC | -0.25 |
| GCGTGCGA | -0.0331 |
| CCGTATAC | 0.272 |
| CTATTAAA | -0.0136 |
| ACTAGTGC | 0.104 |
| AGATCATG | 0.262 |
| ATTGACGA | 0.377 |
| ATAAATTG | 0.115 |
| CTTATCCC | -0.0767 |
| GGGGCATA | -0.184 |
| TATACGAA | 0.368 |
| CAGTGACC | 0.132 |
| AATGTGCA | 0.0308 |
| CGTCCAGC | -0.0241 |
| CCGTGACG | 0.198 |
| GAAGAAAC | -0.133 |
| CTCATGTC | 0.0937 |
| CGGGTTAG | -0.173 |
| CGATCACG | 0.298 |
| CGCCGTTC | 0.331 |
| GATACGAA | 0.309 |

| Sequence | PBM E-score |
| --- | --- |
| GAATGAAC | -0.112 |
| CGCATCAA | 0.081 |
| TGTGTGAA | -0.234 |
| AGGCCGTG | 0.092 |
| ACGGCGAG | 0.111 |
| AGGTCACG | 0.235 |
| TCTTGTAA | 0.0644 |
| AGCACTTG | -0.314 |
| CAGCTTCG | 0.0552 |
| GGTTGGAA | -0.166 |
| CGTACTCC | 0.203 |
| ATAATGAT | 0.344 |
| ACACCCGT | -0.04 |
| GATCGTCA | 0.277 |
| AGCGTCAC | -0.00719 |
| CATGTAAG | -0.112 |
| ACTCCTAC | 0.0623 |
| AACAGAGC | -0.0439 |
| CGGTATCA | 0.204 |
| ACCGCTGC | -0.252 |
| CTCGTGTA | 0.157 |
| AAAGAAGG | -0.118 |
| CAGTGAGC | -0.118 |
| AGGTGATC | 0.276 |
| ATTACGTG | 0.176 |

| Sequence | PBM E-score |
| --- | --- |
| TAGAGTGA | 0.248 |
| ACGAAGGA | 0.0584 |
| CGTGGGAG | 0.0501 |
| ATATCCAA | 0.149 |
| ACATCGTG | 0.185 |
| AAATCACC | 0.336 |
| GTAATGCA | -0.123 |
| GCCTTACC | -0.255 |
| CAATACGG | 0.228 |
| GCGGTTTA | -0.161 |
| AAGTCACT | 0.304 |
| GGGTAGAA | -0.0486 |
| AATTTGAC | 0.183 |
| CGAGTGAA | -0.14 |
| GCGTACAA | 0.197 |
| AGGTTACT | 0.024 |
| ATCGTCAC | 0.389 |
| CCAGGGGC | -0.331 |
| GTGACGGA | 0.149 |
| ACCGTACG | 0.34 |
| ACGGCGAT | 0.313 |
| AGTGACCG | 0.125 |
| CACGGTGA | 0.308 |
| ATTCGTGA | 0.15 |
| ATCGCCAC | 0.275 |

| Sequence | PBM E-score |
| --- | --- |
| TCGTACGA | 0.455 |
| CGACGTAA | 0.123 |
| AGGTCGAT | 0.132 |
| AGTACAAA | 0.101 |
| ACGACGAC | 0.292 |
| AAAGCTAG | -0.236 |
| ACGAACAA | 0.331 |
| GACCGGCC | -0.229 |
| ATCACGCG | 0.373 |
| CGGAAGTA | -0.0352 |
| CACAGTGA | 0.109 |
| CTTTTAGA | -0.028 |
| AGTAACGG | 0.0792 |
| ACGTATGG | 0.136 |
| GCGTCATA | 0.138 |
| CGCACGAA | 0.321 |
| ATGACGAA | 0.319 |
| GAATGATA | 0.397 |
| TATCGCGA | 0.34 |
| ATCATTCA | 0.278 |
| GGATATTA | 0.088 |
| AGTCATGA | 0.149 |
| CCGTGACC | 0.157 |
| AACAGAGA | -0.09 |
| AAGTGAAT | 0.16 |

| Sequence | PBM E-score |
| --- | --- |
| GTGATCTA | 0.407 |
| CACACGAG | 0.107 |
| CGCAAAAG | -0.0748 |
| TGACGTCA | 0.314 |
| CCACGAAC | 0.338 |
| CGTACACC | -0.0081 |
| GTGAAAAC | 0.138 |
| GGAATACA | -0.0854 |
| GATGGGAC | -0.154 |
| AAAGAACT | 0.0334 |
| GCTTCGCC | -0.147 |
| CAGGATGA | 0.197 |
| GAGAAGGA | -0.18 |
| ACCGCTGA | -0.057 |
| CTATCAAA | 0.121 |
| AACAGTAT | 0.0291 |
| AATTGAAA | 0.116 |
| ATTAGTGA | 0.365 |
| CATATCAG | 0.0515 |
| GAACGAGA | 0.0551 |
| CTTAGTGA | 0.305 |
| AAGAGAGT | -0.24 |
